# Reference: paper PMC5540273 (PLoS ONE, 2017)
# What was measured:
# Details in all cases: concentration: 1 μM, replicates: in singlicate; n = 1
# [1] = test system: T1, TRKC
# T1 construct: gene NTRK3
# [2] = test system: TRPM6
# [3] = test system: TSSK1B
# [4] = test system: TSSK3
# [5] = test system: TTK
# [6] = test system: TXK
# [7] = test system: TYK2(JH1domain-catalytic)
# [8] = test system: TYK2(JH2domain-pseudokinase)
# [9] = test system: TYRO3
# [10] = test system: ULK1
# 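Note: KINOMEscan kinase panel screen.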
SMILES,%Inh [1],%Inh [2],%Inh [3],%Inh [4],%Inh [5],%Inh [6],%Inh [7],%Inh [8],%Inh [9],%Inh [10]
CS(=O)(=O)CCNCc1nc(-c2ccc3ncnc(Nc4ccc(OCc5cccc(F)c5)c(Cl)c4)c3c2)cs1.Cl [GW583340],0%,37%,0%,12%,0%,94.7%,0%,16%,0%,0%
COc1cc2c(Nc3cccc(NC(=O)c4ccccc4)c3)ncnc2cc1OCCCN1CCOCC1 [GSK223810],0%,0%,5%,17%,29%,0%,0%,0%,0%,17%
Nc1nc(-c2ccc3c(N)n[nH]c3c2)cc(N2CCCCC2)n1 [GSK2228768],0%,10%,0%,3%,0%,0%,0%,5%,0%,10%
Fc1ccc(Nc2nccc(-c3c(-c4ccc(Cl)cc4)nn4ncccc34)n2)cc1F [GW829058],35%,20%,0%,33%,8%,19%,20%,40%,8%,45%
Fc1cccc(COc2ccc(Nc3ncnc4sc(-c5ccc[nH]5)cc34)cc2Cl)c1 [GW707818],14%,30%,0%,7%,0%,5%,17%,10%,0%,0%
CC(C)(C)c1ccc(-n2cnc3c(N)ncnc32)cc1 [SKF-97263],0%,34%,16%,13%,15%,16%,6%,41%,0%,24%
CCc1nc(-c2cccc(C)c2)c(-c2ccnc(NC(=O)c3ccccc3)c2)s1,15%,0%,0%,1%,16%,0%,24%,17%,0%,1%
CSc1ccc(NC2=C(c3ccccc3Cl)C(=O)NC2=O)cc1 [SB-342411],0%,0%,21%,10%,0%,3%,0%,0%,5%,10%
CC(C)(C)OC(=O)NC1CCCN(c2cc(-c3ccc4c(N)n[nH]c4c3)nc(N)n2)C1 (centres unmarked) [GSK2286096],0%,39%,0%,96.5%,0%,0%,66%,0%,0%,1%
CNc1nccc(-c2c(-c3ccc(F)cc3)ncn2C2CCN(C)CC2)n1 [SB-222903],0%,0%,0%,0%,23%,0%,0%,0%,0%,0%
Cn1ccc2ncnc(Oc3ccc(NC(=O)Nc4cccnc4)c(Cl)c3)c21,0%,0%,0%,2%,1%,0%,0%,0%,0%,0%
Oc1ccc2ncnc(Nc3ccc(OCc4ccccc4)cc3)c2c1 [GI262866],0%,0%,0%,18%,13%,37%,19%,0%,0%,14%
C[C@@H]1CCN(C(=O)CO)C[C@@H]1N(C)c1ncnc2[nH]ccc12,0%,0%,0%,0%,0%,7%,90.6%,0%,0%,0%
OCCOCCn1ccc2ncnc(Nc3ccc(Oc4cccc(Cl)c4)c(Cl)c3)c21,0%,0%,0%,0%,0%,0%,0%,0%,0%,0%
Cn1ccc2ncnc(Nc3ccc(Oc4cccc(Cl)c4)c(Cl)c3)c21,11%,0%,0%,2%,16%,25%,18%,4%,4%,10%
O=C(NCCCN1CCCC1=O)c1cnc(NCc2cc(Cl)ccc2Cl)nc1NC1CCNCC1,15%,0%,0%,0%,0%,0%,0%,0%,14%,0%
CSc1nn2c(=O)cc(N3CCOCC3)nc2n1Cc1cccc(Cl)c1Cl [GSK2347225],0%,0%,26%,30%,0%,0%,12%,0%,5%,7%
